Most compounds without a hit are left out; they make up all but 3.5% or so of the library.
MITF inh – inhibitors of human MITF; inhibition, % at 2.6 µM; hit rate 0.91% among 650,000; AlphaScreen MITF homodimerization, bead proximity signal; AID 1259374; in the data active = inhibition above about 50%
Target sequence (O75030 whole entry, looked up): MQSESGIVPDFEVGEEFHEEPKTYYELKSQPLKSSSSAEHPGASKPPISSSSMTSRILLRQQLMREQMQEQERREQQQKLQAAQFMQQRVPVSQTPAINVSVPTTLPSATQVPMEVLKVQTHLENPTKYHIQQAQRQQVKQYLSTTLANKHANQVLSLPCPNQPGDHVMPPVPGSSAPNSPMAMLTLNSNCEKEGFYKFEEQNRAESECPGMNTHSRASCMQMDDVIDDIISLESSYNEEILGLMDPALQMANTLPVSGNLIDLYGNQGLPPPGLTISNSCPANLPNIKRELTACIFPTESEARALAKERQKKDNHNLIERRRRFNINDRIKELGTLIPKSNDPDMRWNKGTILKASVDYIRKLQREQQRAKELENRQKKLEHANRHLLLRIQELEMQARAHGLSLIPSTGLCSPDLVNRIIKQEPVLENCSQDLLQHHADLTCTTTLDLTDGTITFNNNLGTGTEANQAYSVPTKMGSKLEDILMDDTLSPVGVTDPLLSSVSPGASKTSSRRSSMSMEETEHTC
GPR151 activ – human GPR151 activation; hit rate 1% among 650,000; Q8TDV0; activation, % at 11.2 µM; PathHunter beta-arrestin GPR151 cells, luminescence; AID 1508602; in the data active = activation above about 4.9%
FBW7 activator – human FBW7 E3 ligase activation, primary screen | AlphaScreen FBW7–phospho-cyclin E peptide binding, activator screen | AID 1259310 | Q969H0 | normalized activity (activation), % at 26.1 µM | hit rate 0.13% among 650,000; in the data active = normalized activity above about 1.9%;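 note: purified mutant Fbw7 with reduced substrate affinity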
TEAD-YAP inh – TEAD-YAP interaction inhibition | HEK-TIYL cells, TEAD-Gal4/YAP UAS-luciferase luminescence | inhibition, % at 9.12 µM | hit rate 1.4% among 640,000 | AID 1259422; in the data active = inhibition above about 32%
GPR151 confirm – human GPR151 activation, confirmation screen; shares compounds with GPR151 activ; 6,700 tested, under 10 active; GPR151 PathHunter beta-arrestin cells, luminescence, 90 min; % of EA-reagent control over plate median; AID 1508609; activation, % at 11.2 µM;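 active = mean percent activation across replicates above the confirmation screen cutoff of 4.91%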
GPR119 counter – activates human GPR119 in a GPR151 counter-screen; activation, % at 11.2 µM; GPR119 PathHunter beta-arrestin cells, luminescence, 90 min; 0 = compound-well median, 100 = enzyme-acceptor control; hit rate 0.3% among 6,700; shares compounds with GPR151 activ;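 active = mean percent activation in the counterscreen above 29.09%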;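 note: counterscreen on off-target GPR119 to flag nonselective hits from the GPR151 activator screen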
Of the large screens only hits and unclear results are named; the others gave an inactive call (follow-up assays come after a bar, where shown).

Cc1csc2n1c(C(=O)c1ccccc1)c(C)[n+]2-c1ccccc1	none
O=C(COc1ccc(Cl)cc1Cl)NCc1ccco1	none
Cc1ccc(S(=O)(=O)Nc2cccc3c(C)cc(-n4nc(C)cc4C)nc23)cc1	none
CCCOc1ccc(N2C(=O)CC(NCC34CC5CC(CC(C5)C3)C4)C2=O)cc1 (stereo unspecified)	GPR151 activ 5.2 | GPR151 confirm inactive | GPR119 counter inactive
COc1cc(C(=O)Nc2ccccc2F)ccc1OCc1cccc(F)c1	none
Clc1nc(NCc2ccccc2)c2ncn(-c3ccccc3)c2n1	GPR151 activ 5.0 | GPR151 confirm inactive | GPR119 counter inactive
COc1cc(Nc2nc(NCCO)c3ncn(-c4ccsc4)c3n2)cc(OC)c1OC	GPR151 activ 5.6, TEAD-YAP inh 37 | GPR151 confirm inactive | GPR119 counter inactive
O=CNC1CC2(CCCC2)Oc2ccccc21 (stereo unspecified)	none
C=CCn1c(=O)c2c(C)c(C)sc2n2c(Nc3ccccc3)nnc12	GPR151 activ 5.9 | GPR151 confirm inactive | GPR119 counter inactive
CCC(Oc1ccccc1)c1nnc(NC(=O)Cc2ccccc2)s1 (stereo unspecified)	GPR151 activ 28 | GPR151 confirm inactive | GPR119 counter inactive
COC(=O)C1=C(C)NC(SCC(=O)Nc2ccc(C(C)=O)cc2)=C(C#N)C1c1ccccc1Cl (stereo unspecified)	none
CCSc1nnc(NC(=O)COc2ccc(Cl)cc2Cl)s1	GPR151 activ 7.2 | GPR151 confirm inactive | GPR119 counter inactive
COc1cc(C(=O)NCCc2csc(-c3ccc(C)cc3)n2)cc(OC)c1OC	none
C[C@@H](O)[C@@H]1NC(=O)[C@H]2CN(C(=O)c3ccc4ccccc4c3)CCN2C1=O	none
Oc1ccc(CCNc2nc(-c3ccccc3)nc3nc[nH]c23)cc1	none
CCOC(=O)C1CCCN(CCC(C)c2ccccc2)C1 (stereo unspecified)	GPR151 activ 8.1 | GPR151 confirm inactive | GPR119 counter inactive
Cc1cccc(-n2nnnc2SCC(=O)NN2C(=O)NC(C)(c3ccccc3)C2=O)c1 (stereo unspecified)	GPR151 activ 6.9 | GPR151 confirm inactive | GPR119 counter inactive
Cc1nnc2n1CCN(C(=O)c1ccccc1N(C)C)CC2	GPR151 activ 5.2 | GPR151 confirm inactive | GPR119 counter inactive
COc1ccc(CC(=O)Nc2nccs2)cc1OC	none
O=C(Nc1ccccc1)c1ccccc1OCC(O)Cn1c2ccccc2c2ccccc21 (stereo unspecified)	GPR151 activ 12.5 | GPR151 confirm inactive | GPR119 counter inactive
CCNCCNC(=O)c1c(O)c2ccccc2n(C)c1=O	none
Cc1ccc(CNC(=O)Cc2ccc(Cl)cc2)cc1	GPR151 activ 8.4 | GPR151 confirm inactive | GPR119 counter inactive
N#Cc1cccc(NC(=O)CSc2nc3ccccc3s2)c1	none
CN(c1ncnc(N)c1[N+](=O)[O-])C1CCS(=O)(=O)C1 (stereo unspecified)	none
CCOC(=O)c1nc(Nc2c(C)cc(Br)cc2C)c2ccccc2n1	none
CC1=C(C(=O)Nc2cccc(C)n2)C(c2ccc(C)cc2)C2=C(CC(C)(C)CC2=O)N1 (stereo unspecified)	GPR151 activ 6.9 | GPR151 confirm inactive | GPR119 counter inactive
Cc1cccc(CN2CCN(C(=O)c3ccccc3F)CC2)c1	none
N#C/C(=C\c1ccc(F)cc1)C(=O)N1CCOCC1	GPR151 activ 6.3 | GPR151 confirm inactive | GPR119 counter inactive
O=C(Nc1ccc(N2CCCCC2)cc1)c1cc([N+](=O)[O-])ccc1N1CCOCC1	none
O=C1CC(NCCCc2ccccc2)C(=O)N1c1ccc(Br)cc1 (stereo unspecified)	GPR151 activ 11 | GPR151 confirm inactive | GPR119 counter inactive
Cc1cc(C)cc(NC(=O)CC2CC3CCC2C3)c1 (stereo unspecified)	GPR151 activ 8.7 | GPR151 confirm inactive | GPR119 counter inactive
CC(C)OC(=O)c1ccc(NC(=O)COc2ccccc2[N+](=O)[O-])cc1	none
O=S1(=O)N=C2CCCCCN2C(c2ccccc2OCc2ccccc2)N1 (stereo unspecified)	none
CCc1ccc(NC(=O)C(CC)Sc2nc3cc(OC)c(OC)cc3c(=O)n2CCc2ccc(Cl)cc2)cc1 (stereo unspecified)	GPR151 activ 6.5 | GPR151 confirm inactive | GPR119 counter inactive
CCCCn1c(CNC(=O)c2cccc(F)c2)nnc1SC(C)C(=O)Nc1sc2c(c1C(=O)OCC)CCC2 (stereo unspecified)	none
